Source: PubChem (National Center for Advancing Translational Sciences (NCATS))
Rab9 promoter act – activates the Rab9 promoter | Huh7 Rab9 promoter-luciferase reporter, luminescence, 24 h | Potency, µM (highest dose often 9.22 µM), for inactives: top-dose activation, negative = inhibition, most hits filed as activators | 2.8% of 320,000 active | AID 485297; also: % of control where 0% means no effect; nearly all actives have a fitted effect of over 60% in size
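Using Huh7 cells stably transfected with Rab9 promoter–luciferase, compounds were incubated 24 h at 37 °C, 5% CO2; luciferase luminescence was read 10 min after reagent addition.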
SMN2 splice enh – increases expression of the SMN2 splice variant | HEK293 SMN2-luciferase splicing reporter, luminescence, 30-36 h | Potency, µM (titrated, usually from 46.1 µM), for the others: at the top dose activity change, positive = activation, hits mostly activators | 2.8% of 210,000 active; also: % of control where 0% means no effect; nearly all actives have a fitted effect of over 55% in size
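qHTS luciferase splicing reporter: luminescence rises when SMN2 exon 7 is included in transfected HEK293 cells. Compound exposure lasted 30-36 h at 37C, with 4.5 mM final sodium butyrate as control, followed by a ONE-Glo read.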
NPC1 promoter act – activates the NPC1 promoter. Huh7 NPC1 promoter luciferase reporter, 24 h. Potency, µM (highest dose often 9.22 µM), for the others: top-dose activation, hits mostly activators. 2.4% of 320,000 active; also: % of control where 0% means no effect; nearly all actives have a fitted effect of over 60% in size
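NPC1 promoter–luciferase Huh7 cells; 24 h compound; luminescence.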
FLuc modulator – firefly luciferase modulation, counter-screen for miR-21 project | P08659 | purified FLuc, Km substrates, luminescence inhibition | Potency, µM (highest dose often 57.5 µM), for the others: at the top dose activity change, negative = inhibition, actives largely listed as inhibitors | 6.9% of 360,000 active;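 also: plate controls were vehicle for no effect and reference inhibitor for full effect; nearly all actives have a fitted effect of over 55% in size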
Target sequence (P08659 whole entry, looked up): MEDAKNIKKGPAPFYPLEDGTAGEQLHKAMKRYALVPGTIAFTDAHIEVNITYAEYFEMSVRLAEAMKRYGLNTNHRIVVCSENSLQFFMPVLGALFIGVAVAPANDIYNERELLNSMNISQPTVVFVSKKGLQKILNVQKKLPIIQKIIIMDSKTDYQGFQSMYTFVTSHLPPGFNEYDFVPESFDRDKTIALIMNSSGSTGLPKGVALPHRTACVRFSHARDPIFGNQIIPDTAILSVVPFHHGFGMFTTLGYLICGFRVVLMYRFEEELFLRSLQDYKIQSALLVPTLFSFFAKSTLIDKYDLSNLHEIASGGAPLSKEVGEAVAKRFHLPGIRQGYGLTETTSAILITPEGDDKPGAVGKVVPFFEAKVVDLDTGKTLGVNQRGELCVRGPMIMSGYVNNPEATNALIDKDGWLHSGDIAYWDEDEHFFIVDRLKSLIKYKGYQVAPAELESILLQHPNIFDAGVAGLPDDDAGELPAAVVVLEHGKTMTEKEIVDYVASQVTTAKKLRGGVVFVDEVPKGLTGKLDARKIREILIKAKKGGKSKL
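Biochemical qHTS of compounds, final roughly 60 µM downward over six points, against 10 nM purified firefly luciferase using Km concentrations of substrates (10 uM D-luciferin, 10 uM ATP) in Tris acetate pH 7.5 buffer; luminescence output.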
ELG1 genotoxic – genotoxicity induction in ELG1-luciferase HEK293T cells; AID 504466; 1.3% of 330,000 active; Potency, µM (series often up to 46 µM), for inactives: top-dose activity change, positive = activation, usual class: activators; HEK293T ELG1-luciferase reporter, luminescence, 16 h; also: % of control where 0% means no effect; nearly all actives have a fitted effect of over 60% in size
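HEK293T cells expressing luciferase-tagged ELG1 were exposed to compound or DMSO vehicle for 16 hr at 37 °C and 5% CO2. Luciferase activity was then measured with ONE-Glo after 30 min at room temperature.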
Numbers without * were called inactive; ? = inconclusive; / = no result given; [ ] = remark or other dose. A selection: hits, their analogues and other compounds. The true share with any hit is near 7.4%. Calls follow the shape of the dose curve; as a rule, active = well fitted curve in the direction sought with a large enough effect; inconclusive = small, poorly fitted or top-dose-only effect, or another doubt; inactive = no such curve, though single readings can be large; an effect the other way counts as inactive or inconclusive. Potency is read from the fitted curve at half-maximal effect.

SMILES | Rab9 promoter act | SMN2 splice enh | NPC1 promoter act | FLuc modulator | ELG1 genotoxic
CCONc1ncnc2nonc12 | -4.0% | 2.6% | 1.0% | 0.0% | -3.3%
Cc1ccc(-n2ncc(C(=O)N3CCC(c4ccccc4)C3)c2C2CCN(C(=O)OC(C)(C)C)CC2)cc1 (configuration not stated) | / | / | / | -7.5% | /
Cc1ccc2nc(SCC3CCCCO3)[nH]c2c1 (configuration not stated) | 0.112µM* | / | 0.398µM* | 1.2µM* | ?
COc1ccccc1N1CCN(/N=C/c2cccc(Cl)c2)CC1 | 2.24µM* | / | 3.16µM* | 12µM* | 16.4µM*
O=[N+]([O-])c1ccc(Sc2cc[n+]([O-])c3ccccc23)c([N+](=O)[O-])c1 | -1.4% | / | 3.1% | 4.9% | ?
COc1cccc(C2CC(=O)Nc3c2c(=O)[nH]c2nc4ccccc4n32)c1 (configuration not stated) | / | -0.4% | / | -14.8% | /
COCCNc1nnc(SC(C)C(=O)Nc2ccc(-c3nc4ccc(C)cc4s3)cc2)s1 (configuration not stated) | 0.282µM* | / | 1.58µM* | 3.01µM* | ?
O=C(Nc1ccc(O)cc1)c1cccc(Oc2ccc([N+](=O)[O-])cc2)c1 | -2.1% | / | -6.0% | -3.2% | -8.7%
CC(C)(C)c1ccc(Cn2nnc3c(=O)[nH]c(C4CCN(C(=O)c5ccco5)CC4)nc32)cc1 | -0.8% | / | -0.6% | 0.2% | -1.9%
CCC(=O)Nc1ccc(NC(=O)c2oc3ccccc3c2C)cc1 | -9.4% | / | -5.3% | 5.36µM* | 9.0%
CC1(C(=O)O)NCCc2cc(O)c(O)cc21 (configuration not stated) | / | 1.3% | / | / | /
CCCN(Cc1ccc(C)cc1)C(=O)c1ccc(CNS(=O)(=O)c2ccc(C(C)=O)cc2)cc1 | ? | / | ? | 21.3µM* | 0.7%
O=C(O)Cn1nnc(-c2ccc(OCc3ccccc3Cl)cc2)n1 | -2.9% | / | 2.1% | 19µM* | 4.7%
Cc1nnc(SCc2cccc(CSc3nnc(C)s3)c2)s1 | ? | 8.9% | ? | ? | ?
COc1cccc(OCc2nc3ccccc3n2CCOc2cccc(C)c2)c1 | / | 12.0% | / | -18.4% | /
O=C(CC1CCCC1)Nc1nc2ccccc2[nH]1 | 2.82µM* | 12.6µM* | 3.55µM* | 9.53µM* | 16.4µM*
COc1cc(OC)cc(-c2oc(=O)c3cc(OC)c(OC)cc3c2C(F)(F)F)c1 | / | / | / | / | -0.5%
CC(C)(C)OC(=O)N1CCC[C@H]1C(=O)OCC(=O)Nc1cc(S(C)(=O)=O)ccc1Cl | -5.2% | / | -4.0% | 0.0% | 1.7%
CCOc1ccccc1OCCCOc1ccc([N+](=O)[O-])cc1Cl | -0.3% | -22.6% | -4.0% | 9.53µM* | 0.4%
C[C@]12c3[nH]c4ccccc4c3CCN1C(=O)C(CC(=O)NCCc1ccccn1)C[C@@H]2C(=O)N1CCOCC1 (some centres not stated) | / | / | / | / | 1.8%
CCCCOC(=O)Nc1ccc(C(=O)OCCC)cc1 | 5.9% | -11.1% | 23.2% | 19µM* | ?
Cc1cc(NC(=O)c2ccc(NC(=O)C(C)C)cc2)no1 | ? | 5.8% | 14.2% | ? | ?
O=C(O)CN(CCN(CC(=O)O)CC(=O)O)CC(=O)O.[Mn] | / | -14.4%[9.22 µM] | / | / | /
c1ccc(-c2ccc3c(c2)NCCN3)cc1 | -1.2%[1.84 µM] | / | ? | 13.5µM* | 10.5%
Clc1cccc(/C=N/N2CCN(Cc3ccccc3)CC2)c1 | ? | / | ? | 16.9µM* | ?
SMILES | Rab9 promoter act | SMN2 splice enh | NPC1 promoter act | FLuc modulator | ELG1 genotoxic
Cc1cc(-c2nnc(SCc3ccccn3)o2)no1 | 28.1% | 5.3% | 25.9% | -11.9% | 11.1%
Cc1nc(NC(=O)c2ccccc2)sc1-c1csc(NCc2ccccc2)n1 | 2.1% | 0.7% | -2.9% | ? | -4.4%
COc1ccccc1-c1ccc(SCc2ccc(C)cc2)nn1 | 8.8% | -2.4% | 5.5% | 15.1µM* | 9.2%
N#C/C(=C\c1ccc2c(c1)OCCO2)C(=O)Nc1ccc(C(=O)O)cc1 | 15.5%[1.84 µM] | / | 21.4% | 0.338µM* | ?
CN(C)CCCN1CCC2(CCC(C(C)(C)C)CC2)CC1 | / | -11.7%[9.22 µM] | / | / | /
O=C(c1ccc(Cl)c(Cl)c1)c1cnc(Nc2ccccc2)s1 | 5.7% | -4.0% | 0.9% | 5.5% | 2.2%
CCN(CC)Cc1ccccc1CNC(=O)c1cccc(S(=O)(=O)Nc2ccc3c(c2)OCO3)c1 | 17.1% | / | -1.7% | -9.2% | 1.0%
Cc1cccc(C2NC(=O)c3c(sc4c3CCN(C)C4)N2)c1O (configuration not stated) | / | 15.8µM* | / | 23.9µM* | /
O=C(c1ccc(F)cc1)N1CCN(CCc2ccncc2)CC1 | / | / | / | -5.1% | /
COC(=O)c1ccc(NC(=O)c2cn(-c3ccccc3)nc2-c2ccncc2)cc1 | 1.8% | -20.3% | -0.7% | -0.3% | -2.8%
CN(C(Cc1ccc(OS(=O)(=O)c2cccc3cnccc23)cc1)C(=O)N1CCN(c2ccccc2)CC1)S(=O)(=O)c1cccc2cnccc12 (configuration not stated) | / | -18.5% | / | / | /
CCN1C(=O)/C(=C/C2=Cc3ccccc3OC2C)SC1=S (configuration not stated) | 7.1% | / | -1.9% | 13.5µM* | 0.3%
N#C/C(=C/c1cn(CC(=O)O)c2ccccc12)C(=O)Nc1ccccc1 | -7.5% | / | -3.2% | 15.1µM* | 1.9%
COc1ccc(N(CC(=O)NC2CCCC2)C(=O)Cn2nnc(-c3ccc(F)cc3)n2)cc1 | -3.2% | / | -4.5% | 6.2% | -2.4%
CCN(CC)CCSc1nc2ccccc2n1Cc1ccccc1 | 2.8% | / | -0.2% | 6.2% | -11.7%
C/C(=N/OC(=O)c1ccccc1)c1oc(C)nc1C | 1.4% | / | 1.4% | 12µM* | 2.3%
Cc1ccc(-c2csc(SCC(=O)c3c(N)n(C4CC4)c(=O)[nH]c3=O)n2)cc1 | 1.5% | / | -0.7% | -1.0% | -4.4%
N#CCC(=O)Nc1ccc(C(=O)OCC(=O)c2ccc3c(c2)OCCO3)cc1 | ? | -5.4% | ? | 10.7µM* | 11.8%
Cc1ccc(C2=NN3C(C2)c2ccccc2OC32C(=O)Nc3ccccc32)cc1 (configuration not stated) | ? | ? | 2.51µM* | 15.1µM* | ?
CC1CCN(C(=O)CSc2nnc3c(n2)[nH]c2ccc(F)cc23)CC1 | -14.5% | / | -3.7% | -0.6% | -9.7%
COc1cccc(NC(=O)COC(=O)c2ccc(C)c(S(=O)(=O)N3CCCCC3)c2)c1 | 2.9% | / | -0.4% | 0.6% | -1.8%
O=C(O)c1ccc(Nc2nc3c(s2)CCCC3)cc1 | 0.0398µM* | 0.631µM* | -27.8% | 0.301µM* | ?
CCOc1cc(C(=O)CCC(=O)OCC(=O)Nc2ccc(C)c(S(=O)(=O)N(C)C)c2)ccc1O | 0.1% | -6.5% | 5.4% | 19µM* | 13.6%
COc1ccc(-n2ccn(CC(=O)NCCc3ccccc3)c(=O)c2=O)cc1OC | / | / | / | 0.3% | /
CCc1ccc(Nc2nnc(SCC(=O)c3c(N)n(C4CC4)c(=O)[nH]c3=O)s2)cc1 | 27.1% | / | 25.2% | 0.601µM* | 11.2%
Cc1c(/C=N/NC(=O)c2cc(=O)[nH]c(=O)[nH]2)c2ccccn2c1C(=O)c1ccccc1 | -2.4% | -15.7% | 0.0% | 23.9µM* | -2.2%
